Laboratory results taken from the supplement of paper PMC6555819.

Experiments:
Experiment in all cases: PBM binding z-score (relative to random genomic background probes); higher = stronger binding; sequences stand for … in GC…GCGATTGACAGCGTAGAATGAAGG
[1] = tested on: FXR:RXRa (NR concentration 270 nM, RXRa partner concentration 90 nM)
Summary of the method: (§1)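 Custom Agilent 4×180K protein-binding microarrays carried double-stranded probes. Their 34-nt variable regions held direct-repeat seeds, single-nucleotide variants, half-site ablations and random human genomic background sequences. Arrays were incubated 1 h with ligand-free nuclear receptor dimers in PBS pH 7.4, 2% milk, 0.02% Triton X-100, 1 mM DTT, 0.2 mg/mL BSA and 0.4 mg/ml salmon testes DNA. Antibodies against each partner (one per run) detected binding, and scanned fluorescence was regression-normalized. Binding z-scores use random background probes as reference.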

[2] = tested on: LXRa:RXRa (NR concentration 270 nM, RXRa partner concentration 90 nM)
Summary of the method: as §1

[3] = tested on: LXRa homodimer (NR concentration 270 nM)
Summary of the method: as §1

[4] = tested on: LXRb:RXRa (NR concentration 270 nM, RXRa partner concentration 90 nM)
Summary of the method: as §1

[5] = tested on: LXRb homodimer (NR concentration 270 nM)
Summary of the method: as §1

[6] = tested on: PPARa:RXRa (NR concentration 270 nM, RXRa partner concentration 90 nM)
Summary of the method: as §1

[7] = tested on: PPARg:RXRa (NR concentration 180 nM, RXRa partner concentration 90 nM)
Summary of the method: as §1

[8] = tested on: PPARg:RXRa 270nM:90nM, anti-RXR (NR concentration 270 nM, RXRa partner concentration 90 nM)
Summary of the method: as §1

[9] = tested on: PPARg:RXRa 30nM:10nM, anti-RXR (NR concentration 30 nM, RXRa partner concentration 10 nM)
Summary of the method: as §1

[10] = tested on: PPARg:RXRa 90nM:30nM, anti-RXR (NR concentration 90 nM, RXRa partner concentration 30 nM)
Summary of the method: as §1

[11] = tested on: PPARg:RXRa DBDmut IVT, anti-RXR (DBD mutation: RXRa K156A/R161A, NR concentration 270 nM, RXRa partner concentration 90 nM)
Summary of the method: as §1

[12] = tested on: PPARg:RXRa IVT, anti-PPARg (NR concentration 270 nM, RXRa partner concentration 90 nM)
Summary of the method: as §1

[13] = tested on: PPARg DBDmut:RXRa IVT, anti-PPARg (DBD mutation: PPARg1 K132A/R137A, NR concentration 270 nM, RXRa partner concentration 90 nM)
Summary of the method: as §1

[14] = tested on: PPARg DBDmut IVT, anti-PPARg (DBD mutation: PPARg1 K132A/R137A, NR concentration 270 nM)
Summary of the method: as §1

[15] = tested on: PPARg homodimer (NR concentration 180 nM)
Summary of the method: as §1

[16] = tested on: PXR homodimer (NR concentration 270 nM)
Summary of the method: as §1

[17] = tested on: RARa:RXR (NR concentration 270 nM, RXRa partner concentration 90 nM)
Summary of the method: as §1

[18] = tested on: RARa homodimer (NR concentration 270 nM)
Summary of the method: as §1

[19] = tested on: RARb:RXRa (NR concentration 270 nM, RXRa partner concentration 90 nM)
Summary of the method: as §1

Row | Sequence | PBM binding z-score [1] | PBM binding z-score [2] | PBM binding z-score [3] | PBM binding z-score [4] | PBM binding z-score [5] | PBM binding z-score [6] | PBM binding z-score [7] | PBM binding z-score [8] | PBM binding z-score [9] | PBM binding z-score [10] | PBM binding z-score [11] | PBM binding z-score [12] | PBM binding z-score [13] | PBM binding z-score [14] | PBM binding z-score [15] | PBM binding z-score [16] | PBM binding z-score [17] | PBM binding z-score [18] | PBM binding z-score [19]
1 | CCTAGTTGGTCAAGGTAACACACGCTATAGGTAC | 0.638 | 0.459 | 0.594 | 0.713 | 0.295 | 0.749 | 1.08 | 1.32 | 0.57 | 0.891 | 1.65 | 1.92 | 0.633 | 0.573 | 1.25 | 0.51 | 0.946 | 1.13 | 1.26
2 | ACTATCAGGCCAAGGGTCACTCAAGATTAGTCCG | 2.77 | 3.13 | 0.488 | 2.87 | 0.938 | 4.54 | 7.66 | 7.12 | 6.22 | 7.87 | 1.26 | 3.82 | 0.909 | 0.584 | 3.28 | 0.337 | 4.42 | 1.45 | 3.72
3 | CCTTACGGGCCACGAGGTTATAGCACGACGAGCG | 0.333 | 0.406 | -0.158 | 0.202 | -0.806 | 1.44 | 1.29 | 0.67 | -0.315 | 0.471 | 0.97 | 1.16 | -0.462 | -1.1 | 0.126 | -0.12 | 1.06 | -0.0676 | 1.15
4 | CGTCCGAGGTCAAAGGTCAGTGAAGAGATGACGG | 8.25 | 7.31 | 3.51 | 7.09 | 2.24 | 7.17 | 11.3 | 9.76 | 8.58 | 11.5 | 4.36 | 6.35 | 2.87 | 3.81 | 5.95 | 3.02 | 8.81 | 4.96 | 5.93
5 | CAAACTAGGTCACCGGGAGGTCAAAGTCCGCATG | 6.46 | 6.26 | 6.39 | 5.87 | 1.73 | 6.17 | 9.53 | 8 | 6.05 | 8.25 | 8.47 | 9.02 | 1.69 | 0.534 | 6.45 | 4.09 | 7.76 | 3.15 | 5.16
6 | TCTCGGAGGACACGAAAGGGCAGAGCTCGACATC | 0.131 | 0.581 | -0.282 | -0.082 | -0.72 | 0.48 | 0.29 | 0.85 | 1.65 | 1.2 | 1.43 | 0.279 | -1.54 | -1.04 | -0.108 | -0.585 | 0.468 | -0.203 | 2.42
7 | AGTCAAAGTTCTTCTAGGTAACGTAAGATATGCT | 0.261 | -0.366 | 0.0883 | -0.0374 | 0.0414 | 0.304 | 0.844 | 1.16 | 0.354 | 0.549 | 0.515 | 1.89 | 0.999 | 1.12 | 0.188 | 0.42 | 0.106 | 0.636 | 0.948
8 | ATCGAAAGGGCGTGAGGTGAGTATACAGAAAGGC | 0.437 | 0.45 | -0.364 | 0.429 | -0.169 | 1.36 | 0.822 | 0.778 | 0.328 | 0.452 | -0.47 | 1.02 | 0.673 | 0.814 | 0.257 | 0.256 | 1.08 | 0.276 | 1.89
9 | GGAACGAGGGCATTCGAGTTGATAGCATGGCGAT | 1.35 | 1.46 | -0.481 | -0.0953 | -0.345 | 1.38 | 0.867 | 0.479 | -0.23 | -0.0469 | 2.91 | 2.18 | -0.045 | 0.402 | -0.267 | 1.45 | 0.423 | -0.292 | 1.73
10 | ACTAGTAGGTCAGCTGAGGTCACACACAATTCGG | 6.7 | 6.09 | 5.43 | 5.14 | 1.5 | 5.36 | 7.75 | 6.54 | 4.28 | 6.26 | 7.68 | 7.77 | 2.63 | 2.31 | 6.08 | 4.54 | 6.25 | 4.07 | 5.01
11 | GATAAAGGGTCAGCTAGAGGCCAGAGTATGGAAA | 5.39 | 3.97 | 0.0664 | 3.27 | 0.0558 | 5.06 | 4.3 | 4.76 | 2.03 | 3.31 | 2.27 | 2.89 | 0.542 | -0.0188 | 3.27 | -0.0592 | 4.78 | 1.02 | 5.21
12 | CAAGCTAGGTCAAAGGTCAAAGTCGAGCCAACCA | 8.68 | 7.38 | 5.19 | 7.27 | 2.73 | 7.38 | 12.9 | 10.7 | 12 | 12 | 5.45 | 6.94 | 1.27 | -0.285 | 5.21 | 1.5 | 9.03 | 2.23 | 6.05
13 | CGCCCAAGGTCAGCAGGTCAGTGAAAGCGACGTG | 5.7 | 4.2 | 0.381 | 2.99 | -0.0743 | 4.81 | 3.8 | 4.59 | 1.02 | 2.98 | 2.94 | 3.56 | 0.803 | -0.776 | 3.74 | 0.324 | 5.15 | 1.97 | 5.18
14 | ATATGTAGGTTACATCGGGGTCATTCAGGCTATG | 4.88 | 5.89 | 3.8 | 4.91 | 1.46 | 5.71 | 7.19 | 6.35 | 4.23 | 5.65 | 7.87 | 7.63 | 3.44 | 3.24 | 3.92 | 10.3 | 7 | 1.93 | 3.25
15 | CGTCCAAGGTCAGAGAGGTCACTGAATGCCGAGT | 6.61 | 5.79 | 4.5 | 5.36 | 0.485 | 5.61 | 4.58 | 5.36 | 1.92 | 4.08 | 3.27 | 4.05 | 0.000167 | 0.0701 | 3.8 | 13.1 | 6.81 | 1.13 | 5.37
